Assay [1] in a line: qHTS assay for measurement of the activity of small molecule inhibitors on Zika virus induced Caspase-3 activity in human iPSC derived neural progenitor cells (hNPCs) (AID 1224857). Also: nearly all actives have a fitted effect of over 65% in size. Put shortly: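 After overnight (16–20 h) culture at 350 cells/well, hNPCs get compound, then ZIKV 2 FFU/cell one hour later. Six hours on, Caspase-Glo 3/7 is added and luminescence measured.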
Assay [2] can be described thus: qHTS assay for measurement of the activity of small molecule inhibitors on Zika virus induced Caspase-3 activity in human astrocytoma cells (AID 1224859). Put shortly: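 Inhibition of Zika-induced caspase-3/7 activity: SNB-19 cells, 1 h compound pretreatment, ZIKV 2 FFU/cell for 6 h at 37 C, Caspase-Glo luminescence read-out.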
Background: Quantitative high-throughput screening tests each substance at several concentrations.

Assay [3] is described as follows: qHTS Screen of the MIPE 4.0 Collection Against Ewings Sarcoma (RDES) (AID 1259252). Also: nearly all actives have a fitted effect of over 35% in size. Also: potency is read from the fitted curve at half-maximal effect. Put shortly:
(§1)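 Cells plated in serum-containing RPMI (5% FBS) and treated with compound dilutions for 48 h. Readout luminescent viability; normalization relied on vehicle (no inhibition) and media-only columns (full inhibition).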

A short description of assay [4]: qHTS Screen of the MIPE 4.0 Collection Against Ewings Sarcoma (TC71) (AID 1259253). Also: nearly all actives have a fitted effect of over 40% in size. Also: potency is read from the fitted curve at half-maximal effect. Put shortly:
as §1

Assay [5] is described as follows: qHTS Screen of the MIPE 4.0 Collection Against Ewings Sarcoma (EW8) (AID 1259255). Also: nearly all actives have a fitted effect of over 35% in size. Also: potency is read from the fitted curve at half-maximal effect. Put shortly: as §1
Assay [6] is described as follows: qHTS Screen of the MIPE 4.0 Collection Against Ewings Sarcoma (TC32) (AID 1259256). Also: nearly all actives have a fitted effect of over 45% in size. Also: potency is read from the fitted curve at half-maximal effect. The method in brief:
as §1

Assay [7] is described as follows: Identifying Small Molecule Inhibitors of Pancreatic Cancer Stem Cells (SN12C, Adherent) (AID 1259358).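 Also: cell survival measured after 48 h of compound exposure.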 Put shortly: (§2)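 Pre-formed 14-day tumor spheroids or adherent cells dosed and incubated 48 h, 37C, 5% CO2. Viability assessed by CellTiter-Glo.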
Assay [8] is described as follows: Identifying Small Molecule Inhibitors of Pancreatic Cancer Stem Cells (SN12C, Spheroid) (AID 1259360). Particulars: Potency: SN12C spheroid viability. The method in brief:
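Endpoint: ATP-based luminescence, 48 h drug exposure. Bortezomib at 9.2 uM final as full-kill control; DMSO vehicle as negative control; activity normalized between vehicle and cell-free wells.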

Assay [9] in a line: P-glycoprotein substrates identified in KB-3-1 adenocarcinoma cell line, qHTS therapeutic library screen (AID 1346986). Also: nearly all actives have a fitted effect of over 60% in size. Put shortly:
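Dose-response cytotoxicity, KB-3-1 vs P-gp-high KB-8-5-11, no colchicine in assay medium. Read: CellTiter-Glo at 72 h.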

The nature of assay [10]: P-glycoprotein substrates identified in KB-8-5-11 adenocarcinoma cell line, qHTS therapeutic library screen (AID 1346987). Also: nearly all actives have a fitted effect of over 65% in size. Also: potency is read from the fitted curve at half-maximal effect. Put shortly:
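Human cervical adenocarcinoma KB-8-5-11 cells, selected in colchicine to over-express P-gp and assayed without it, were exposed for 72 h to titrated compounds. An ATP-based luminescent viability signal gave AC50.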

Assay [11] can be described thus: Identifying Small Molecule Inhibitors of Pancreatic Cancer Stem Cells (A278, Adherent) (AID 1259361).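 Also: viability read after 48 h compound exposure; nearly all actives have a fitted effect of over 35% in size.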 Put shortly:
as §2

A short description of assay [12]: NS1 protein of Zika virus - qHTS assay to identify small molecule inhibitors in human HEK 293 cells (AID 1347053). Also: nearly all actives have a fitted effect of over 55% in size. Also: potency is read from the fitted curve at half-maximal effect. Put shortly: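 In this cell-based screen, HEK 293 cultures received compound for one hour before Zika MR766 at MOI = 0.5. NS1 was quantified 24 hours later by TR-FRET, normalized to virus-free wells and infected wells.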

SMILES strings stand for the structures. Where “and” joins values, the source holds several entries; their conditions need not be identical. Identical values can stand only once. Records with an inconclusive call do not appear. The source holds several records for some structures; these can differ, active in one and inactive in another. Calls of active or inactive are those of the source. Calls follow the shape of the dose curve; as a rule, active = well fitted curve in the direction sought with a large enough effect; inconclusive = small, poorly fitted or top-dose-only effect, or another doubt; inactive = no such curve, though single readings can be large; an effect the other way counts as inactive or inconclusive.

`COc1cc(C(C)C)c2c(c1)S(=O)(=O)N(COc1cc(=O)n3cccc(OCCN4CCCCC4)c3n1)C2=O`: the Potency entry in assay [1], in assay [2], in assay [7], in assay [8], in [9] and in assay [10] was “inactive” each time. For the same compound, the Potency in [3] was 10.5 µM (active); in assay [4], 18.7 µM (active); in assay [5] it was 26.4 µM (active); in [6] it was 20.9 µM (active).
As to `CC(C)(C)c1cc(NC(=O)Nc2ccc(-c3cn4c(n3)sc3cc(OCCN5CCOCC5)ccc34)cc2)no1`, the Potency entry in assay [1], in assay [2], in assay [3], in [4], in assay [5] and in assay [6] was “inactive” throughout. In addition, the Potency entry in assay [7], in assay [10] and in assay [12] was “inactive” throughout. Besides, in assay [11], the IC50 (viability decrease) is 10.5 µM (active).
On to `C=CC(=O)Nc1cccc(Oc2nc(Nc3ccc(N4CCN(C)CC4)cc3)ncc2Cl)c1`, for which the Potency entry in [1] and in assay [2] was “inactive” each time. Also, the Potency is 2.35 µM (active) in [3]; 14.8 µM (active) in assay [4]; 2.64 µM (active) in assay [5]; 2.64 µM (active) in [6]; 3.32 µM (active) and 7.31 µM (active) in assay [10]; 13.2 µM (active) in assay [12].
As for `CCS(=O)(=O)c1cccc(-c2cc(C(=O)NC3CCN(C)CC3)c(C)c3[nH]c4ncc(C)cc4c23)c1`, the Potency entry in assay [1], in [2] and in [10] was “inactive” in each case. In addition, the Potency was 0.743 µM (active) in [3]; 3.32 µM (active) in [4]; 0.118 µM (active) in [5]; 0.235 µM (active) in assay [6]; 13.2 µM (active) in [12].
For the compound `O=C(Cc1ccc(-c2ccc(OCCN3CCOCC3)cc2)cn1)NCc1ccccc1`, the Potency entry in assay [1] and in assay [2] was “inactive” throughout. Besides, the Potency was 0.0235 µM (active) in assay [3]; 0.0372 µM (active) in assay [4]; 0.0235 µM (active) in assay [5]; 0.0235 µM (active) in assay [6]; 18.7 nM (active) and 580 nM (active) in [10]; 0.0743 µM (active) in assay [12].
Turning to `COc1cccc2c(NCc3ccccc3)nc(-n3c(N)nc4ccccc43)nc12`, the Potency result in assay [1], in [2] and in [10] was “inactive” in each case. In addition, the Potency in [3] was 8.33 µM (active); in assay [4] it was 8.33 µM (active); in assay [5], 8.33 µM (active); in assay [6], 10.5 µM (active); in assay [12] it was 9.35 µM (active).
In the case of `Cc1nc(Nc2n[nH]c3c2CN(C(=O)N[C@H](CN(C)C)c2ccccc2)C3(C)C)c2sccc2n1`, the Potency result in assay [1], in [2] and in assay [10] was “inactive” each time. Besides, the Potency in [3] is 3.32 µM (active); in assay [4], 1.32 µM (active); in assay [5], 2.64 µM (active); in assay [6], 7.43 µM (active); in assay [12], 13.2 µM (active).
`NC(=O)c1cccc2cn(-c3ccc([C@@H]4CCCNC4)cc3)nc12`: the Potency result in [1], in assay [2] and in assay [10] was “inactive” in each case. The Potency in [3] is 1.87 µM (active); in [4], 3.72 µM (active); in assay [5] it was 7.43 µM (active); in assay [6], 2.35 µM (active); in assay [12], 11.8 µM (active).
On to `NCC(=O)Nc1ccc(-n2nc(C(F)(F)F)cc2-c2ccc3c(ccc4ccccc43)c2)cc1`, for which the Potency entry in [1] and in assay [2] was “inactive” throughout. In addition, the Potency in assay [3] is 20.9 µM (active); in [4], 4.18 µM (active); in [5], 18.7 µM (active); in [6] it was 20.9 µM (active); in [10], 14.8 µM (active) and 10.3 µM (active); in [12] it was 0.0526 µM (active).
For the compound `COc1cc(Nc2ncc(F)c(Nc3ccc4c(n3)N(COP(=O)(O)O)C(=O)C(C)(C)O4)n2)cc(OC)c1OC`, the Potency entry in assay [1], in [2] and in [12] was “inactive” in each case. The Potency in [3] was 11.8 µM (active); in assay [4] it was 16.6 µM (active); in assay [5], 7.43 µM (active); in [6], 3.32 µM (active); in assay [10] it was 1.66 µM (active) and 2.31 µM (active) and 13 µM (active).
Turning to `CC[C@@]1(O)C(=O)OCc2c1cc1n(c2=O)Cc2cc3cc(O)ccc3nc2-1`, the Potency entry in [1] and in assay [2] was “inactive” throughout. Moreover, the Potency in [3] was 0.0132 µM (active); in assay [4], 0.0118 µM (active); in assay [5] it was 0.0132 µM (active); in assay [6] it was 0.0033 µM (active); in assay [10] it was 1.16 µM (active) and 1.05 µM (active); in assay [12], 0.0332 µM (active).
For the compound `Cc1coc2c1C(=O)C(=O)c1c-2ccc2c1CCCC2(C)C`, the Potency result in assay [1], in assay [2], in assay [3], in assay [4], in assay [5] and in [12] was “inactive” in each case. For the same compound, the Potency in [6] is 0.0037 µM (active); in assay [10] it was “inactive and 9.2 µM (active)”.
Consider `Cc1cc(Nc2nc(N[C@@H](C)c3ccc(F)cc3)c(C#N)cc2F)n[nH]1`, for which the Potency result in assay [1], in assay [2] and in [12] was “inactive” throughout. The Potency in assay [3] is 1.66 µM (active); in [4] it was 13.2 µM (active); in [5], 1.05 µM (active); in assay [6], 1.32 µM (active); in assay [10], 935 nM (active) and 580 nM (active).
Regarding `Cc1cc(N2CCOCC2)cc2[nH]c(-c3c(NC[C@@H](O)c4cccc(Cl)c4)cc[nH]c3=O)nc12`, the Potency result in assay [1], in [2] and in assay [12] was “inactive” each time. The Potency in assay [3] was 0.118 µM (active); in assay [4], 0.59 µM (active); in assay [5], 20.9 µM (active); in assay [6], 1.87 µM (active); in [10] it was 14.8 µM (active) and 18.4 µM (active).
On to `CNC(=O)c1c(F)cccc1Nc1nc(Nc2cc3c(cc2OC)CCN3C(=O)CN(C)C)nc2[nH]ccc12`, for which the Potency result in [1], in assay [2] and in assay [12] was “inactive” each time. Also, the Potency was 20.9 µM (active) in assay [3]; 20.9 µM (active) in assay [4]; 7.43 µM (active) in assay [5]; 1.32 µM (active) in [6]; 16.6 µM (active) and 18.4 µM (active) in [10].
Regarding `Cc1c(C)n(Cc2ccc(-c3ccccc3C(=O)O)cc2)c2ccc(C(=O)N[C@@H](C)c3ccc([N+](=O)[O-])cc3)cc12`, the Potency entry in assay [1], in assay [2], in assay [3], in [4], in assay [5] and in assay [6] was “inactive” in each case. The Potency entry in assay [10] and in assay [12] was “inactive” each time.
On to `COc1c(OCCCN2CCOCC2)ccc2c3n(c(=NC(=O)c4cnc(N)nc4)nc12)CCN3`, for which the Potency entry in [1] and in [2] was “inactive” in each case. For the same compound, the Potency in assay [3] is 0.0575 µM (active); in assay [4], 1.82 µM (active); in [5], 0.724 µM (active); in assay [6], 0.457 µM (active); in assay [10], 150 nM (active).

The values are drawn from PubChem BioAssay (NCATS).
